The full data set covers some 8,800 targets. This sample favours those with a hit. About 0.5% of all pairs of compound and target were hits.
Experiments:
Experiment in all cases: log2 fold change, soluble protein after heating vs DMSO (PISA); higher = thermal stabilisation; K562 lysate, 10 uM; active = over 0.2 and 3.5 SD of the protein, either way, in both replicates (recomputed)
[1] = compound: Cc1cn(-c2cc(NC(=O)c3ccc(C)c(Nc4nccc(-c5cccnc5)n4)c3)cc(C(F)(F)F)c2)cn1 [nilotinib]
Procedure, shortened: (§1)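 K562 pellets were dounce-homogenised in PBS pH 7.4 with 1 mM MgCl2, and the crude extract at 1 mg/mL protein was treated with 10 μM compound for 30 min. Aliquots were heated for 3 min across 48°C-58°C, pooled, and brought to 0.5% NP-40 at 4°C; soluble protein was the supernatant after 21,000xg for 90 min. Soluble protein was quantified by TMTpro 16plex LC-MS/MS with channel sums equalised, and reported as log2 fold change in thermal stability against DMSO controls, with values from duplicates.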

[2] = compound: Cc1nc(Nc2n[nH]c3c2CN(C(=O)N[C@H](CN(C)C)c2ccccc2)C3(C)C)c2sccc2n1
Procedure, shortened: as §1

[3] = compound: Cc1nc(Nc2ncc(C(=O)Nc3c(C)cccc3Cl)s2)cc(N2CCN(CCO)CC2)n1 [dasatinib]
Procedure, shortened: as §1

[4] = compound: Cc1ncc(-c2ccnc(Nc3ccc(S(C)(=O)=O)cc3)n2)n1C(C)C
Procedure, shortened: as §1

[5] = compound: Cn1cc(-c2ccc3c(c2)CCN3C(=O)Cc2cccc(C(F)(F)F)c2)c2c(N)ncnc21
Procedure, shortened: as §1

[6] = compound: Cn1cc(CNCC2CCN(c3ncc(C(=O)NO)cn3)CC2)c2ccccc21 [quisinostat]
Procedure, shortened: as §1

[7] = compound: Cn1cncc1[C@@](N)(c1ccc(Cl)cc1)c1ccc2c(c1)c(-c1cccc(Cl)c1)cc(=O)n2C [tipifarnib]
Procedure, shortened: as §1

[8] = compound: NC(=O)Nc1cc(-c2cccc(F)c2)sc1C(=O)N[C@H]1CCCNC1
Procedure, shortened: as §1

[9] = compound: NC(=O)c1cnc(N[C@@H]2CCCC[C@@H]2N)nc1Nc1cccc(-n2nccn2)c1
Procedure, shortened: as §1

[10] = compound: NC1(c2ccc(-c3nc4ccn5c(=O)[nH]nc5c4cc3-c3ccccc3)cc2)CCC1
Procedure, shortened: as §1

Measured: log2 fold change

NFKBIB (UniProt Q15653)
inactive: [1] -0.004 | [2] -0.015 | [3] -0.042 | [4] 0.052 | [5] 0.043 | [6] -0.062 | [7] 0.059 | [8] 0.025 | [9] 0.004 | [10] -0.08

NNT (UniProt Q13423)
Chain of UniProt Q13423 (Q13423 whole entry, looked up): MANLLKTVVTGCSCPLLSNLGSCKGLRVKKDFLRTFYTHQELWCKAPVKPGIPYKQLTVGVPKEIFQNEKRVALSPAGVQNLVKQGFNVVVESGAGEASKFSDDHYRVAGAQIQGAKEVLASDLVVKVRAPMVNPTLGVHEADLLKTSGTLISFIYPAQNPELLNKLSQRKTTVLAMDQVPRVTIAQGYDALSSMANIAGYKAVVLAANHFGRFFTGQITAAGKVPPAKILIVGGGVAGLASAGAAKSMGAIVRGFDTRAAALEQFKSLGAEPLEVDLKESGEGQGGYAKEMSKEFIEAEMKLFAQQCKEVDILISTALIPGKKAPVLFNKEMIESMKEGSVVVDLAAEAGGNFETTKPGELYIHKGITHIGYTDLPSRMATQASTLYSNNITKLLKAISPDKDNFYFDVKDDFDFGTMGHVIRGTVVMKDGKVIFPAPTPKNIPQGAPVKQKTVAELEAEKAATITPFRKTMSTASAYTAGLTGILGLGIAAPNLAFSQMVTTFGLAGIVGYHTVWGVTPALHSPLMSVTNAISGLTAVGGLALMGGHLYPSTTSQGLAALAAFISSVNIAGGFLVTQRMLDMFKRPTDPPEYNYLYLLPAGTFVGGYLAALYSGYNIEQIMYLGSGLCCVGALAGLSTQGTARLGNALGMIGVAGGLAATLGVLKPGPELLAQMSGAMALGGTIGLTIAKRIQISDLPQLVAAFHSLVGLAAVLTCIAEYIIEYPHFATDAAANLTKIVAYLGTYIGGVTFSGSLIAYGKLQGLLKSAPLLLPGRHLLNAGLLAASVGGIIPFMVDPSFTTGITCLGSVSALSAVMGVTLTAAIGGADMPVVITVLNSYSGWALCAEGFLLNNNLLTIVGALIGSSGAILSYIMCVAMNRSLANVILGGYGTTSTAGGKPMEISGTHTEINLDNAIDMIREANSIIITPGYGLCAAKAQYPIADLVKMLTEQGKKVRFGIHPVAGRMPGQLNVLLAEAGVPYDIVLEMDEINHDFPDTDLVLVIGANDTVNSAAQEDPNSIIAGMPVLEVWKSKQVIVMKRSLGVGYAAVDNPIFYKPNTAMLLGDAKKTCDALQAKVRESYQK
inactive: [1] -0.017 | [2] 0.001 | [3] 0.003 | [4] 0.002 | [5] 0.002 | [6] 0.01 | [7] 0.009 | [8] -0.021 | [9] 0.002 | [10] 0.001

NOSTRIN (UniProt Q8IVI9)
Chain of UniProt Q8IVI9 (Q8IVI9 whole entry, looked up): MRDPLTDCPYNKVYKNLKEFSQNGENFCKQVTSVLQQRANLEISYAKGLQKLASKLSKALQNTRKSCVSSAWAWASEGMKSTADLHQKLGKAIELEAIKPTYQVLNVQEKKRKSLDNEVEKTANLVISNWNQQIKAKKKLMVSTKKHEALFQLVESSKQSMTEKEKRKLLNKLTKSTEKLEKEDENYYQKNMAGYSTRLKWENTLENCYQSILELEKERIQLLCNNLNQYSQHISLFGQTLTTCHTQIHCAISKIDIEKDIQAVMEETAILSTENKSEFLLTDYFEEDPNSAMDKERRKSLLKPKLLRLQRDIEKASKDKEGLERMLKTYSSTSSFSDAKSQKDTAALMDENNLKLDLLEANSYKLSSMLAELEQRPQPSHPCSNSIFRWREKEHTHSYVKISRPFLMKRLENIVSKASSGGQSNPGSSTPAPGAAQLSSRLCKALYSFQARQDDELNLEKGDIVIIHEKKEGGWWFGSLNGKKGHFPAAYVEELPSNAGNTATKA
inactive: [1] -0.015 | [2] -0.02 | [3] -0.022 | [4] 0.03 | [5] 0.01 | [6] -0.031 | [7] -0.008 | [8] 0.01 | [9] -0.018 | [10] 0.064

NTPCR (UniProt Q9BSD7)
Chain of UniProt Q9BSD7 (Q9BSD7 whole entry, looked up): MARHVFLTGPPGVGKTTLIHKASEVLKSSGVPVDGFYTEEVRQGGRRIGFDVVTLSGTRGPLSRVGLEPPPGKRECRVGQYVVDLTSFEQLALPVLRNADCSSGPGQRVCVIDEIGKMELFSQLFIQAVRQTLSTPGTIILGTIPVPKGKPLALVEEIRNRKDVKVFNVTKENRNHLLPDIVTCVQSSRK
inactive: [1] 0.019 | [2] -0.01 | [3] -0.061 | [4] 0.056 | [5] 0.032 | [6] -0.088 | [7] 0.003 | [8] 0.028 | [9] 0.017 | [10] -0.027

PAK1 (UniProt Q13153)
Chain of UniProt Q13153 (Q13153 whole entry, looked up): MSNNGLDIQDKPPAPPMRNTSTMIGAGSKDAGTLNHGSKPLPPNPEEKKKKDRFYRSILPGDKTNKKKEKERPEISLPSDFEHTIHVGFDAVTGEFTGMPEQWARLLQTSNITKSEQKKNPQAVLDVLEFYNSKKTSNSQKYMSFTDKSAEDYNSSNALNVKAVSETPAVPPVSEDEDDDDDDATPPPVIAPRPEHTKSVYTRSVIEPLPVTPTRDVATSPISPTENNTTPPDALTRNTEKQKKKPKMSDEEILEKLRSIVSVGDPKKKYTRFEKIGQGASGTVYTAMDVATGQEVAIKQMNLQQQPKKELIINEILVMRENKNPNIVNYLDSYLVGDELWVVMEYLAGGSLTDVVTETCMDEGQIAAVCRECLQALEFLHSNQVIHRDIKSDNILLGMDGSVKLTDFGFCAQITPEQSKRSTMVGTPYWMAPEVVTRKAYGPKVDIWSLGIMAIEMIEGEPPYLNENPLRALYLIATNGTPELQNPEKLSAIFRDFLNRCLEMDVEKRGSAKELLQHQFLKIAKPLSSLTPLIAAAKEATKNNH
inactive: [1] 0.028 | [2] 0.02 | [3] 0.046 | [4] 0.012 | [5] -0.024 | [6] 0.044 | [7] -0.053 | [8] -0.028 | [9] -0.025 | [10] -0.012

NT5DC2 isoform 2 (UniProt Q9H857)
Chain of UniProt Q9H857 (Q9H857 whole entry, looked up): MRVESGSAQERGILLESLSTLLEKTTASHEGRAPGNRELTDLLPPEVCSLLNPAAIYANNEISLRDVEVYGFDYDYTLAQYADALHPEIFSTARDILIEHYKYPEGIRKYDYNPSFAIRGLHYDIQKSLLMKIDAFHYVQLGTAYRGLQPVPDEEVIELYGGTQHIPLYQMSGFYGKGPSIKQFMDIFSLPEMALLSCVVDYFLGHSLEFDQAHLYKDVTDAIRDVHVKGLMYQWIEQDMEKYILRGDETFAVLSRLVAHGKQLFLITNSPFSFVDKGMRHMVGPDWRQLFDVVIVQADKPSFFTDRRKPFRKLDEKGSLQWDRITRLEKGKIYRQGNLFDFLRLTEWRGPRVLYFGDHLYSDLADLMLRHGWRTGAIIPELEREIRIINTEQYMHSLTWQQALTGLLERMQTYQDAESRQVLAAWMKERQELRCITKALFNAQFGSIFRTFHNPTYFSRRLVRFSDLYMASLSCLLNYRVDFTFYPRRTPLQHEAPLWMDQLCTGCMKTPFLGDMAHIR
inactive: [1] 0.025 | [2] -0.041 | [3] 0.067 | [4] 0.029 | [5] -0.027 | [6] -0.002 | [7] -0.027 | [8] -0.002 | [9] 0.06 | [10] -0.011

NUP160 (UniProt Q12769)
inactive: [1] 0.014 | [2] -0.025 | [3] -0.092 | [4] -0.032 | [5] 0.021 | [6] -0.032 | [7] -0.031 | [8] 0.009 | [9] 0.002 | [10] -0.018

OSBPL6 isoform 5 (UniProt Q9BZF3)
Chain of UniProt Q9BZF3 (Q9BZF3 whole entry, looked up): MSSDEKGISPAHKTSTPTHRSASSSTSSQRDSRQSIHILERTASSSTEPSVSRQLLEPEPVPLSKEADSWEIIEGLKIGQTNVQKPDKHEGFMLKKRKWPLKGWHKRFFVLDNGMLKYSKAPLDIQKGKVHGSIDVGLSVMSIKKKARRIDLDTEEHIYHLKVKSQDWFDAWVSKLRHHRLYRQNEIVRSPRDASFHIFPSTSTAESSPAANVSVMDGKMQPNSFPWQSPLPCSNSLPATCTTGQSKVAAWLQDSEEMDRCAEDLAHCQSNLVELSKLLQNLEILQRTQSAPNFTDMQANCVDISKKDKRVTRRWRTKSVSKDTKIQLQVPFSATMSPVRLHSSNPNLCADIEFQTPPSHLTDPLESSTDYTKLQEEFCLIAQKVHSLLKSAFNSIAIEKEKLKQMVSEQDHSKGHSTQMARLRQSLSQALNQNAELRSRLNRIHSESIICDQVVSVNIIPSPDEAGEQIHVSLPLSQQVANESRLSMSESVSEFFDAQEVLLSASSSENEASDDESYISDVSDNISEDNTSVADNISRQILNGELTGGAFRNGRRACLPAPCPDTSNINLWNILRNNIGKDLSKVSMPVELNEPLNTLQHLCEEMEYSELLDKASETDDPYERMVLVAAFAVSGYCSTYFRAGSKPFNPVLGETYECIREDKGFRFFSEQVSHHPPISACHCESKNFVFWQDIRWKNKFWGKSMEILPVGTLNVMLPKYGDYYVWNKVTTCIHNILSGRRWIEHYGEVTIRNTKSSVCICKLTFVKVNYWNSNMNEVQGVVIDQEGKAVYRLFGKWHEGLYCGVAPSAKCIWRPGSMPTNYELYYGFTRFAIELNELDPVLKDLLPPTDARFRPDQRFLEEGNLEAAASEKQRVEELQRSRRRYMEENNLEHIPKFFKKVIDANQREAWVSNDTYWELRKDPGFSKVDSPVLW
inactive: [1] 0.281 | [2] 0.018 | [3] -0.082 | [4] -0.045 | [5] 0.036 | [6] -0.07 | [7] -0.003 | [8] 0.122 | [9] 0.007 | [10] -0.238

NONO (UniProt Q15233)
Chain of UniProt Q15233 (Q15233 whole entry, looked up): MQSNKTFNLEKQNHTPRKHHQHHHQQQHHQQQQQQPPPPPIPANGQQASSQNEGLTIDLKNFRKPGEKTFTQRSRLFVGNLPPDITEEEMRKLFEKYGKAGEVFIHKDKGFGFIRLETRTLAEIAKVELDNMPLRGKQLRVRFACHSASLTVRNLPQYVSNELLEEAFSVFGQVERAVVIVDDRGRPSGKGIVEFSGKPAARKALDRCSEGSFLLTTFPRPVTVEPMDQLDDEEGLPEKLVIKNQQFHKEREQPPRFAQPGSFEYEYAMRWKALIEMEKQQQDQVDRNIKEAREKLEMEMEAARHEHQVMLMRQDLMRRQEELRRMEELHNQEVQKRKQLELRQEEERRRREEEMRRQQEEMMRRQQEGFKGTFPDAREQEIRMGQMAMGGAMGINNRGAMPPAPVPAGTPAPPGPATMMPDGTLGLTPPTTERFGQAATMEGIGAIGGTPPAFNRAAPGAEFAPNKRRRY
inactive: [1] -0.007 | [2] -0.011 | [3] -0.047 | [4] 0.007 | [5] 0.012 | [6] -0.004 | [7] -0.007 | [8] 0.022 | [9] 0.008 | [10] -0.013

NDUFAF5 (UniProt Q5TEU4)
Chain of UniProt Q5TEU4 (Q5TEU4 whole entry, looked up): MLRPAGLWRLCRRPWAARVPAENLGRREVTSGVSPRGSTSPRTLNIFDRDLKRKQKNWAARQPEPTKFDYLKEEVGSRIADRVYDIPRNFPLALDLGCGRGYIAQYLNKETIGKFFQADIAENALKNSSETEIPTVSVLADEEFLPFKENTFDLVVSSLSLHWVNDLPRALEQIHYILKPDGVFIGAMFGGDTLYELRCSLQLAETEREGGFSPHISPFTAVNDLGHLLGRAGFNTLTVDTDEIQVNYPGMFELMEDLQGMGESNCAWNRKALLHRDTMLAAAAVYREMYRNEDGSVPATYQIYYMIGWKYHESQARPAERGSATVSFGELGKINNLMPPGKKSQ
inactive: [3] 0.02 | [5] -0.061 | [6] -0.078 | [8] 0.114 | [9] -0.034 | [10] -0.042

NPTN (UniProt Q9Y639)
Chain of UniProt Q9Y639 (Q9Y639 whole entry, looked up): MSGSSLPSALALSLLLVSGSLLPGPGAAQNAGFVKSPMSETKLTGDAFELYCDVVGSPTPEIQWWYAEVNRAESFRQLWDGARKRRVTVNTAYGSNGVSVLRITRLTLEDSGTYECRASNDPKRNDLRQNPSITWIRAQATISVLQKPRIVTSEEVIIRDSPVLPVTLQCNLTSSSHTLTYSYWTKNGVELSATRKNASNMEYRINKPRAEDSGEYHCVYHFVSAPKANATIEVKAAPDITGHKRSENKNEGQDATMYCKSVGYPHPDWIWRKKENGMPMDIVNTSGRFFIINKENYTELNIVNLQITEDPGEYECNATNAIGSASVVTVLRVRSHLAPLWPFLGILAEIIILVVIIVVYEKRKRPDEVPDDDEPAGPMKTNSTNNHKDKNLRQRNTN
inactive: [1] -0.029 | [2] 0.005 | [3] -0.06 | [4] -0.025 | [5] -0.009 | [6] -0.038 | [7] 0.043 | [8] 0.031 | [9] 0.004 | [10] 0.002

Reference: the supplement of paper PMC10849652
